Screening results as filed in PubChem.
The sample as a whole holds a higher share of hits than the screen did.
Cruzain Triton: blocks cruzain activity in presence of Triton detergent | P25779 | purified cruzain, Z-FR-AMC fluorescence, 0.01% Triton | 0.43% of 200,000 active | Potency, µM, most hits filed as inhibitors; also: nearly all actives have a fitted effect of over 40% in size
Target sequence (P25779 123-467 limits assumed): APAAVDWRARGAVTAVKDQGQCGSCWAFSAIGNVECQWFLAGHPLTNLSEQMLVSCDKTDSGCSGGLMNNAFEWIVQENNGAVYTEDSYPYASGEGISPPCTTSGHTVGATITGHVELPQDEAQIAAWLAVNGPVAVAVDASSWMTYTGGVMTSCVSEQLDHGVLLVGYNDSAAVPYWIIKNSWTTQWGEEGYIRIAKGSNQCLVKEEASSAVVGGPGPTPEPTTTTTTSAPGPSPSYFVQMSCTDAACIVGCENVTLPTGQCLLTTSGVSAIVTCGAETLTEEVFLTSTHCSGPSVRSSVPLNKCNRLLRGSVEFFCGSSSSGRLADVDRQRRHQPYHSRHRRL
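Enzyme 1.5 nM, Z-FR-AMC 2 uM, NaOAc 100 mM pH 5.5, DTT 5 mM, Triton X-100 0.01%; 15 min RT compound preincubation; kinetic ex360/em450, 60 s delta.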
Cruzain inh noDet: inhibitors of Trypanosoma cruzi cruzain without detergent; P25779; purified cruzain, Z-FR-AMC fluorescence, no detergent; Potency, µM, hits mostly inhibitors; 2.3% of 200,000 active; AID 1476; also: nearly all actives have a fitted effect of over 40% in size
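Detergent-free condition (0.00005% Triton X-100) in acetate buffer pH 5.5 with DTT. 1.5 nM enzyme and compound were pre-mixed 15 min, then 2 uM Z-FR-AMC substrate added; reaction progress from fluorescence change between first and third reads (60 s).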
NS1 inh: influenza NS1 inhibition. Potency, µM (series often up to 46.1 µM). 0.4% of 270,000 active; calls by dose curve; also: actives are rising curves; nearly all actives have a fitted effect of over 50% in size
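S. cerevisiae expressing influenza A NS1, grown in glucose, washed, then diluted 1:100 into pH 6.0 -URA galactose medium with 23 nl compound. Growth recovery read as OD600; NS1-free strain serves as control.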
A number is an active result; 0 = inactive; ? = inconclusive; - = no result given. Unless noted, calls follow the shape of the dose curve; as a rule, active = well fitted curve in the direction sought with a large enough effect; inconclusive = small, poorly fitted or top-dose-only effect, or another doubt; inactive = no such curve, though single readings can be large; an effect the other way counts as inactive or inconclusive.

SMILES	Cruzain Triton	Cruzain inh noDet	NS1 inh
N=c1c(C(=O)NCC2CCCO2)cc2c(=O)n3ccccc3nc2n1Cc1cccnc1 (stereo not given)	28.2µM	?	0
Cc1ccc(S(=O)(=O)Nc2ccc(-c3ccc(N4CCCCCC4)nn3)cc2)cc1C	0	0	-
CC(C)Nc1oc(-c2ccccc2)nc1-c1cccc2ccccc12	0	0	-
COc1ccc(-c2sc(NC(=O)c3ccc(C)cc3)nc2-c2ccc([N+](=O)[O-])cc2)cc1	0	4µM	0
COC(=O)N[C@@H](CCc1ccccc1)/C(C(=O)OC)=C(\C)NCc1ccccc1	0	0	-
C/C(=N\N=C(/N)SC1CC(=O)N(c2ccc(Cl)c(Cl)c2)C1=O)c1cccs1 (stereo not given)	0	32µM	0
COc1cc(NC(=O)c2cc(Cl)ccc2Cl)ccc1-c1cc2ccccc2oc1=O	0	20µM	0
C/C=C(\C)[C@H](O)C[Si](C)(C)c1ccccc1	0	0	-
Cc1ccc(OCC(=O)Nc2ccc3nc(Nc4cccc(Cl)c4)cc(C)c3c2)cc1	0	20µM	-
O=C1CS(=O)(=O)C2(C(=O)N(Cc3ccccc3Cl)c3ccccc32)N1c1ccc(F)cc1 (stereo not given)	0	2.5µM	-
CCSc1nc2c([nH]c3ccccc32)c(=O)n1-c1cccc(OC)c1	0	0	-
CCOC(=O)N1CCN(S(=O)(=O)c2ccc(C(=O)N(CCN(C)C)c3nc4ccc(Cl)cc4s3)cc2)CC1	-	-	0
C=C(C)CN(CC)c1nc(N)c2c(N)nc3c(c2c1C#N)CC(=O)N3C12CC3CC(CC(C3)C1)C2	0	4µM	0
N#CCCn1c(=O)cnc2cnc(Oc3cccc(Cl)c3)nc21	0	0	-
C=CCn1c(C)cc(C(=O)CSc2nc3ccccc3[nH]2)c1C	0	0	0
COC(=O)Cn1c(=NC(=O)c2ccc(S(=O)(=O)N3CCc4ccccc4C3)cc2)sc2cc(OC)ccc21	0	6.3µM	0
CS(=O)(=O)N1CCN(c2ccccc2NC(=O)c2ccc(Cl)cc2)CC1	0	0	0
COc1ccc(-c2nc3cnc(Oc4cccc(Cl)c4)nc3n(CCC#N)c2=O)cc1	0	0	-
COc1ccccc1CNC(=O)c1ccc2c(c1)N(Cc1ccc(C)cc1)CCS2	0	?	-
COc1cccc(C(=O)/C=C/c2ccc(N3CCCCC3)c([N+](=O)[O-])c2)c1	0	0	0
COC(=O)c1c(NC(=O)CN2C(=O)NC3(CCc4ccccc4C3)C2=O)sc2c1CCCCC2 (stereo not given)	0	13µM	0
COC(=O)[C@H]1O[C@@H](c2cc(OC)c(C)c(OC)c2O)[C@H](C)[C@@H](O)[C@H]1C	0	0	-
COc1cccc(Nc2nc(-c3sc(N)nc3C)cs2)c1	?	13µM	0
CCN1c2ccccc2-c2nc(SCC(=O)Nc3cc(C)c(Cl)cc3OC)ncc2S1(=O)=O	0	25µM	-
Cc1nn(S(=O)(=O)c2ccc(Br)cc2)c(C)c1S(=O)(=O)N1CCCCCC1	0	0	-
SMILES	Cruzain Triton	Cruzain inh noDet	NS1 inh
COc1ccc(Oc2ncc3nc(-c4cc(F)cc(F)c4)c(=O)n(C[C@H]4CCCO4)c3n2)cc1	0	0	-
COc1ccc(CNC(=O)CCCc2cn(C)c3ccccc23)c(OC)c1	0	0	-
O=C(CSc1oc(-c2ccco2)nc1S(=O)(=O)c1ccc(Br)cc1)c1ccc(Cl)cc1	0	20µM	-
COc1cc(OC)cc(-c2nc(-c3ccccc3OC)no2)c1	0	?	0
CSCCC(NC(=O)c1ccc(Cl)cc1)C(=O)OCC(=O)Nc1cc(Cl)ccc1C (stereo not given)	22µM	?	0
COc1cccc(C(=O)Nc2ccc3nc(SCC(=O)N4CCc5ccccc54)sc3c2)c1	0	12.6µM	-
O=C(Nc1nc(-c2cc(Cl)sc2Cl)cs1)c1ccc(Br)s1	0	7.9µM	0
CSc1cccc(-c2nnc(NC(=O)c3ccc4c(c3)OCCO4)o2)c1	0	0	-
CCC(=O)Nc1sc(Cc2ccc3c(c2)OCO3)c(C)c1C(N)=O	-	-	0
N#C/C(=C\c1ccc(-c2ccc(F)cc2F)o1)c1nc2ccccc2[nH]1	0	13µM	-
O=C(CN1C(=O)NC2(CCc3ccccc3C2)C1=O)Nc1ccc(Cl)cc1F (stereo not given)	0	0	0
COc1ccc(N2CCN(CC(=O)Nc3nnc(-c4ccccc4)s3)CC2)cc1	0	25µM	0
O=C(CCSc1ccccc1)NC1CCCCCC1	-	-	0
CN(C)c1ccc(-c2ccc3ncnc(N(C)Cc4ccco4)c3c2)cc1	0	0	-
Cc1sc2c(c1C)CN(C(C)(C)C)CN2C(=O)c1ccccc1	0	25µM	0
Cc1cc(C)nc(NC(=O)CSc2nn(-c3ccccc3)c(=S)s2)n1	-	-	0
C=C(C)Cn1c(SCC(=O)Nc2ccccc2C)nc2sc3c(c2c1=O)CCCC3	0	0	-
COc1ccc(S(=O)(=O)N(CC(=O)Nc2ccc(OC)cc2OC)c2ccc(Cl)cc2)cc1	0	0	-
COC(=O)c1cc(NC(=O)[C@H](CCS(C)(=O)=O)N2Cc3ccccc3C2=O)cc(C(=O)OC)c1	0	?	-
Oc1cccc2ccc(SSc3ccc4cccc(O)c4n3)nc12	0	0	0
COc1ccc(C2NC(=O)N(C)C3=C2C(=O)N(c2cccc(Cl)c2)C3)cc1 (stereo not given)	0	0	-
CN1CCN(c2ncc3nc(-c4cc(F)cc(F)c4)c(=O)n(CCc4ccccc4)c3n2)CC1	0	0	-
Cc1ccc(CCNC(=O)c2cc3ccccn3n2)cc1	0	0	-
CCOC(=O)c1sc(NC(=O)c2cc(-c3ccc(C)cc3)nc3ccccc23)c(C#N)c1C	0	10µM	0
C[C@@H]1CC[C@@]2(OC1)OC1CC3C4CC=C5CC(O)CCC5(C)C4CCC3(C)C1[C@@H]2C (stereo not given in full)	0	0	-
SMILES	Cruzain Triton	Cruzain inh noDet	NS1 inh
Cc1ccccc1CS(=O)(=O)c1nnc([C@H](Cc2ccccc2)NC(=O)OC(C)(C)C)o1	14.1µM	?	0
O=C(NCc1ccco1)c1ccc(Cn2c(=O)c3ccccc3n(Cc3cccc(Cl)c3)c2=O)cc1	0	?	0
COc1cccc(CNC(=O)c2cccc(-n3c(C)nc4cccnc43)c2)c1OC	0	0	-
COc1ccc(-n2c(SCC(=O)N3CCCC3)nc3ccccc3c2=O)cc1	-	-	0
CCOc1ccccc1Nc1nc(-c2sc(NC(=O)c3ccccc3)nc2C)cs1	0	13µM	?
CCOC(=O)c1ccc(NC(=O)c2cnn(-c3ccc(C)cc3C)c2C2CCN(C(=O)OC(C)(C)C)CC2)cc1	0	0	-
O=C(Nc1ccc(F)cc1)c1ccc(Cn2nc(N3CCN(c4ccccc4)CC3)ccc2=O)o1	0	?	-
Nc1nc(Cc2ccccc2)nc(Cc2ccccc2)c1-c1ccccc1	0	0	0
COc1ccc(C(C[N+](=O)[O-])c2c(-c3ccccc3)cc3ccccn23)c(OC)c1 (stereo not given)	0	?	0
COc1ccc(N2CCC(CNC(=O)Nc3cccc(OC)c3)C2)cc1 (stereo not given)	0	?	0
CCOC(=O)c1cccc(NC(=O)c2cc3sccc3n2Cc2ccc(Cl)cc2)c1	0	0	-
Cc1cc2oc(=O)cc(-c3cc4ccccc4o3)c2cc1OC(=O)N(C)C	-	-	0
COc1ccccc1C(=O)NC(=S)NNC(=O)c1sc2ccccc2c1Cl	0	2.5µM	0
BrC/C=C/CBr	0	0	-
Cc1nnc(SCc2nc3ccccc3s2)n1-c1ccccc1	0	20µM	0
CSc1nn(Cc2cccc(Cl)c2)c(N(C(C)=O)C(C)=O)c1S(=O)(=O)c1ccccc1	0	0	-
Cc1cc(C)cc(OCC(=O)Nc2nc3c(s2)CC(C(C)(C)C)CC3)c1 (stereo not given)	0	0	-
CC1(C)O[C@@H]2O[C@H]([C@@H]3COC(C)(C)O3)[C@H](N)[C@H]2O1	0	0	0
O=C(O)/C=C\c1ccc(O)c(O)c1	0	0	-
Cc1nc2ccc(S(=O)(=O)NC(C(=O)N3CCN(c4cccc(Cl)c4)CC3)C(C)C)cc2s1 (stereo not given)	0	0	-
Cc1nn(-c2ccccc2)c(N2CCCC2)c1/C=C1\N=C(c2ccc(F)cc2)OC1=O	0.4µM	0.32µM	0
